Test results reported in PubChem BioAssay.

experiment: MM1S cell viability effects, profiling panel, calcein-AM fluorescence, 48 h, basal (AID 1165); conditions: higher = more signal;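 also: viability of MM1S multiple myeloma cells under basal unstimulated conditions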
Also: test concentration not given here.

SMILES | z-score
CCCCN1CC=CC23O[C@@H]4/C=C\CCCOC(=O)C4[C@H]2C(=O)N(CCO)[C@@H]3C1=O (some centres not stated) | 1.04
COCCCNC(=O)[C@@]1(CCC(=O)OC(C)(C)C)N=C(c2ccc(OCCCO)cc2)O[C@H]1c1ccccc1N=[N+]=[N-] | -1.21
CS(=O)(=O)CCOC(=O)C1=CC(c2ccc(CO)cc2)=CC(C2CC2)N(Cc2sc3ccccc3c2Cl)C=C1C(=O)OCCS(C)(=O)=O (configuration not stated) | -3.29
COCCOC(=O)N1C(=O)[C@@]2(c3ccccc31)[C@H](C(=O)NC[C@H](O)c1ccccc1)[C@H]1C(=O)O[C@H](c3ccccc3)[C@H](c3ccccc3)N1[C@@H]2c1ccc(O)cc1 | -1.12
CN(C)C(=O)[C@]1(Cc2ccccc2CN=[N+]=[N-])N=C(c2ccc(OCCCO)cc2)O[C@@H]1c1ccccc1 | -3.16
COc1cc(OC)c(C(O)C2C=CC3C(=O)N(Cc4ccccc4)C(=O)C3N2n2cnnc2)cc1Br (configuration not stated) | -0.125
C=C[C@H](C)[C@H](OC(=O)Nc1ccc(SC)cc1)c1ccc(OCCO)cc1 | -0.889
CCOC(=O)C1=C[C@@H](C(C)C)N(S(=O)(=O)c2ccc(C)cc2)[C@H]1c1ccc(C(F)(F)F)cc1 | -2.91
CCOC(=O)C[C@H]1[C@H](OC(=O)c2ccc(-c3ccccc3)cc2)[C@@H](NC(=O)CC(C)C)c2cc(OCCCO)ccc2N1C(=O)c1ccc2ccccc2n1 | 0.139
COc1cccc(C)c1NC(=O)O[C@H]1[C@H](OC(=O)Nc2ccccc2-c2ccccc2)[C@H](OC(=O)Nc2ccccc2-c2ccccc2)[C@@H](OC)O[C@@H]1CO | -0.632
C=C(COC)C(=O)CC[C@@H](OC(C)=O)c1cccc(OCCO)c1 | -3.46
C=CCNC(=O)[C@@H]1[C@H]2C(=O)O[C@H](c3ccccc3)[C@H](c3ccccc3)N2[C@H](c2ccc(OCCO)cc2)[C@@]12C(=O)N(C(=O)OCCOC)c1ccc(C#Cc3ccc(OC)cc3)cc12 | -0.845
CCCNC(=O)[C@@]1(C)c2ccccc2C(=O)N(c2ccc(C)cn2)[C@H]1c1ccc(CO)cc1 | -0.108
CC(=O)NCCCC[C@@H]1NC(=O)[C@@H]2C[C@H](C(=O)NCCCCCN)[C@H](c3ccc(O)cc3)N2C1=O | -0.449
CC1CC/C=C\[C@H]2OC34C=CCN(Cc5ccccc5)C(=O)[C@H]3N(C(CO)C(C)C)C(=O)[C@@H]4C2C(=O)O1 (some centres not stated) | 0.947
COc1ccc(CCNC(=O)[C@@]2(c3ccc([N+](=O)[O-])cc3)CC(=O)N(C3CCCCC3)[C@@H]2c2ccc(CO)cc2)cc1 | 0.547
C=CCC(OC(C)=O)[C@@H]1[C@@H](N(Cc2cccc3ccccc23)C(=O)Cc2ccc(OC)cc2)c2cc(OCCCO)ccc2N1C(=O)c1ccc(-c2ccccc2)cc1 (some centres not stated) | -0.47
COc1ccc([Si](C)(C)[C@@H]2[C@@H](CCO)O[C@]3(C(=O)N(Cc4ccccc4)c4ccc(NC(=O)[C@H](C)O)cc43)[C@H]2C)cc1 | -2.62
[N-]=[N+]=Nc1ccccc1[C@@H]1OC(c2ccc(OCCCO)cc2)=N[C@]1(Cc1ccccc1)C(=O)O | -1.49
COc1ccc([C@H]2OC[C@@H]3C[C@H](Cc4ccccc4)C(=O)N32)cc1 | 0.191
CC(C)N1CC=CC23O[C@@H]4C=CCCOC(=O)C4[C@H]2C(=O)N(CCCO)[C@@H]3C1=O (some centres not stated) | 0.756
COc1ccc([Si](C)(C)[C@@H]2[C@@H](CCO)O[C@]3(C(=O)N(Cc4cccc(NC(=O)[C@H](C)O)c4)c4ccccc43)[C@H]2C)cc1 | -2.88
NCCCCCNC(=O)[C@@H]1C[C@@H]2C(=O)N[C@@H](CCCCN)C(=O)N2[C@@H]1c1ccc(O)cc1 | -0.29
C=CCN1Cc2ccccc2[C@@H]2OC(c3ccc(OCCCO)cc3)=N[C@]2(CC=C)C1=O | -2.62
C=CCNC(=O)[C@@H]1[C@H]2C(=O)O[C@H](c3ccccc3)[C@H](c3ccccc3)N2[C@H](c2ccccc2OCCO)[C@@]12C(=O)N(C(=O)OCCOC)c1ccc(C#CC3(O)CCCCCC3)cc12 | -2.55
CC(C)N1C(=O)c2ccccc2[C@@H](C(=O)NCCN2CCOCC2)[C@@H]1c1ccc(CO)cc1 | -0.551

experiment: basal RPMI8226 viability, no added stimulus, profiling panel, cell-based, calcein-AM fluorescence, 48 h, PK04 Diversity Set (AID 1166); conditions: RPMI8226 myeloma viability, higher = more signal;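 also: cells grown under basal conditions without added stimulus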

SMILES | z-score
NC(=O)NCC#Cc1ccc2c(c1)[C@]1(C(=O)N2)[C@H](C(=O)N2CCN(c3ncccn3)CC2)[C@H]2C(=O)O[C@H](c3ccccc3)[C@H](c3ccccc3)N2[C@@H]1c1ccc(O)cc1 | 0.18
COc1ccc(C#Cc2ccc3c(c2)[C@]2(C(=O)N3)[C@H](c3ccc(O)cc3)N3[C@H](c4ccccc4)[C@H](c4ccccc4)OC(=O)[C@H]3[C@@H]2C(=O)Nc2nc3ccccc3s2)cc1 | -2.6
COCCCNC(=O)[C@@]1(Sc2ccc(C)cc2)CC(=O)N(C2Cc3ccccc3C2)[C@@H]1c1ccc(CO)cc1 | -0.204
CCC1=C2CN(Cc3ccccc3)[C@@H](C(=O)Cc3ccccc3)C2C=CCC1 (some centres not stated) | -0.96
CCOC(=O)C1=C[C@@H](C(C)(C)C)N(S(=O)(=O)c2ccc(C)cc2)[C@H]1c1cccc2ccccc12 | -2.97
C=CCC(OC(C)=O)[C@@H]1[C@@H](N(Cc2cc3ccccc3o2)C(=O)Cc2ccc(F)cc2)c2cc(OCCCO)ccc2N1C(=O)Cc1ccc2ccccc2c1 (some centres not stated) | -0.759
COC(=O)[C@@]1(Cc2ccc(OC)cc2)[C@H]2c3cc(C(=O)N4CCCC4)n(CCc4c[nH]c5ccc(OC)cc45)c3C[C@H]2CN1C(=O)c1ccccc1 | -3.62
COC(=O)[C@@]1(Cc2ccc(OC)cc2)[C@H]2c3cc(C(=O)N(C)C)n(Cc4ccc(C)o4)c3C[C@H]2CN1C(=O)c1ccccc1 | -0.744
CC(C)c1ccc(NN2C(C(O)c3ccc(F)cc3)C=CC3C(=O)N(c4ccccc4)C(=O)C32)cc1 (configuration not stated) | -1.46
COc1cc2c(cc1O)C(C1CC1)N(C)CC2 (configuration not stated) | -0.393
CCCCN1CC=CC23O[C@@H]4/C=C\CCCOC(=O)C4[C@H]2C(=O)N(CCO)[C@@H]3C1=O (some centres not stated) | -0.711
COCCCNC(=O)[C@@]1(CCC(=O)OC(C)(C)C)N=C(c2ccc(OCCCO)cc2)O[C@H]1c1ccccc1N=[N+]=[N-] | -1.16
CS(=O)(=O)CCOC(=O)C1=CC(c2ccc(CO)cc2)=CC(C2CC2)N(Cc2sc3ccccc3c2Cl)C=C1C(=O)OCCS(C)(=O)=O (configuration not stated) | -2.92
COCCOC(=O)N1C(=O)[C@@]2(c3ccccc31)[C@H](C(=O)NC[C@H](O)c1ccccc1)[C@H]1C(=O)O[C@H](c3ccccc3)[C@H](c3ccccc3)N1[C@@H]2c1ccc(O)cc1 | -3.46
CN(C)C(=O)[C@]1(Cc2ccccc2CN=[N+]=[N-])N=C(c2ccc(OCCCO)cc2)O[C@@H]1c1ccccc1 | -4.37
COc1cc(OC)c(C(O)C2C=CC3C(=O)N(Cc4ccccc4)C(=O)C3N2n2cnnc2)cc1Br (configuration not stated) | -0.0145
C=C[C@H](C)[C@H](OC(=O)Nc1ccc(SC)cc1)c1ccc(OCCO)cc1 | -2.41
CCOC(=O)C1=C[C@@H](C(C)C)N(S(=O)(=O)c2ccc(C)cc2)[C@H]1c1ccc(C(F)(F)F)cc1 | -1.65

SMILES | z-score
CCOC(=O)C[C@H]1[C@H](OC(=O)c2ccc(-c3ccccc3)cc2)[C@@H](NC(=O)CC(C)C)c2cc(OCCCO)ccc2N1C(=O)c1ccc2ccccc2n1 | 0.0627
COc1cccc(C)c1NC(=O)O[C@H]1[C@H](OC(=O)Nc2ccccc2-c2ccccc2)[C@H](OC(=O)Nc2ccccc2-c2ccccc2)[C@@H](OC)O[C@@H]1CO | -2.77
C=C(COC)C(=O)CC[C@@H](OC(C)=O)c1cccc(OCCO)c1 | -0.496
C=CCNC(=O)[C@@H]1[C@H]2C(=O)O[C@H](c3ccccc3)[C@H](c3ccccc3)N2[C@H](c2ccc(OCCO)cc2)[C@@]12C(=O)N(C(=O)OCCOC)c1ccc(C#Cc3ccc(OC)cc3)cc12 | -1.32
CCCNC(=O)[C@@]1(C)c2ccccc2C(=O)N(c2ccc(C)cn2)[C@H]1c1ccc(CO)cc1 | 0.526
CC(=O)NCCCC[C@@H]1NC(=O)[C@@H]2C[C@H](C(=O)NCCCCCN)[C@H](c3ccc(O)cc3)N2C1=O | -0.131
CC1CC/C=C\[C@H]2OC34C=CCN(Cc5ccccc5)C(=O)[C@H]3N(C(CO)C(C)C)C(=O)[C@@H]4C2C(=O)O1 (some centres not stated) | 0.847
COc1ccc(CCNC(=O)[C@@]2(c3ccc([N+](=O)[O-])cc3)CC(=O)N(C3CCCCC3)[C@@H]2c2ccc(CO)cc2)cc1 | 0.841
C=CCC(OC(C)=O)[C@@H]1[C@@H](N(Cc2cccc3ccccc23)C(=O)Cc2ccc(OC)cc2)c2cc(OCCCO)ccc2N1C(=O)c1ccc(-c2ccccc2)cc1 (some centres not stated) | 0.0509
COc1ccc([Si](C)(C)[C@@H]2[C@@H](CCO)O[C@]3(C(=O)N(Cc4ccccc4)c4ccc(NC(=O)[C@H](C)O)cc43)[C@H]2C)cc1 | -4.3
[N-]=[N+]=Nc1ccccc1[C@@H]1OC(c2ccc(OCCCO)cc2)=N[C@]1(Cc1ccccc1)C(=O)O | -0.56
COc1ccc([C@H]2OC[C@@H]3C[C@H](Cc4ccccc4)C(=O)N32)cc1 | -0.598
CC(C)N1CC=CC23O[C@@H]4C=CCCOC(=O)C4[C@H]2C(=O)N(CCCO)[C@@H]3C1=O (some centres not stated) | -0.457
COc1ccc([Si](C)(C)[C@@H]2[C@@H](CCO)O[C@]3(C(=O)N(Cc4cccc(NC(=O)[C@H](C)O)c4)c4ccccc43)[C@H]2C)cc1 | -4.36
NCCCCCNC(=O)[C@@H]1C[C@@H]2C(=O)N[C@@H](CCCCN)C(=O)N2[C@@H]1c1ccc(O)cc1 | -0.0496
C=CCN1Cc2ccccc2[C@@H]2OC(c3ccc(OCCCO)cc3)=N[C@]2(CC=C)C1=O | -2.83
C=CCNC(=O)[C@@H]1[C@H]2C(=O)O[C@H](c3ccccc3)[C@H](c3ccccc3)N2[C@H](c2ccccc2OCCO)[C@@]12C(=O)N(C(=O)OCCOC)c1ccc(C#CC3(O)CCCCCC3)cc12 | -3.61
CC(C)N1C(=O)c2ccccc2[C@@H](C(=O)NCCN2CCOCC2)[C@@H]1c1ccc(CO)cc1 | 0.165
